Data taken from PubChem BioAssay (EPA / NIEHS).
Several values for one entry are separate records, joined by “and”; a condition that tells them apart may be missing. Equal values may be shown once. Activity calls are given as the source filed them. How the source made its calls: active means hit-call score of the fitted dose curve at least 0.9, where 1 is the maximum; inactive means score below 0.9.

Tests used:
[1] = APR_HepG2_MitoticArrest_72hr: Apredica 72-hour HepG2 Assay for Mitotic Arrest (AID 2282918); conditions: high-content imaging, actives raise or lower the signal
In short: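 HepG2 cells were exposed for 72 hr to compound at 0.39–200 uM (10 concentrations, duplicate) in 0.5% v/v DMSO, fixed in 3.7% formaldehyde, immunostained for phospho-histone H3 with Hoechst 33342 and imaged by high-content fluorescence; bidirectional fits versus DMSO.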

[2] = APR_HepG2_StressKinase_72hr: Apredica 72-hour HepG2 Assay for Stress Kinase (AID 2282921); conditions: HepG2 stress kinase (phospho-c-Jun) imaging, actives raise or lower the signal
In short: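 After a 72 h compound treatment spanning 0.39 to 200 uM, formaldehyde-fixed cells are labelled for phosphorylated c-Jun and nuclei, imaged by automated fluorescence microscopy, and activity is fitted in both directions relative to DMSO controls.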

[3] = APR_HepG2_StressKinase_24hr: Apredica 24-hour HepG2 Assay for Stress Kinase (AID 2282922); conditions: HepG2 stress kinase (phospho-c-Jun) imaging, actives raise or lower the signal
In short: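 After 24 hr compound treatment (up to 200 uM, final DMSO 0.5% v/v), HepG2 cells are fixed and multiplex-labeled; phospho-c-Jun intensity is captured by high-content fluorescence imaging and analyzed relative to DMSO.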

[4] = APR_HepG2_NuclearSize_72hr: Apredica 72-hour HepG2 Assay for Nuclear Size (AID 2282925); conditions: high-content imaging, actives raise or lower the signal
In short: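 Compounds (0.39–200 uM, final DMSO 0.5%) were applied to HepG2 for 72 hr. Cells were then formaldehyde-fixed, permeabilized and labelled with Hoechst 33342. Nuclear diameter was quantified from six images per well.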

[5] = ATG_CRE_CIS: Attagene CIS-FACTORIAL HepG2 Assay for human cAMP Responsive Element (CRE) binding protein 3 (AID 2282926); conditions: HepG2 CRE cis-reporter, Attagene multiplexed mRNA; actives raise or lower the signal
In short: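 Capillary electrophoresis of 6-FAM-labelled, HpaI-digested PCR products quantified reporter transcripts. These came from HepG2 transiently transfected with cis-element reporters and exposed to test chemicals for 24 hours, with DMSO defining baseline activity.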

[6] = target: CCAAT/enhancer-binding protein beta (Homo sapiens) (UniProt P17676); experiment: ATG_C_EBP_CIS: Attagene CIS-FACTORIAL HepG2 Assay for human CCAAT/Enhancer Binding Protein (C/EBP) beta (AID 2282927); conditions: HepG2 Attagene cis-factorial transcription factor reporter; actives raise or lower the signal
Sequence of CCAAT/enhancer-binding protein beta (Homo sapiens) (P17676 whole entry, looked up): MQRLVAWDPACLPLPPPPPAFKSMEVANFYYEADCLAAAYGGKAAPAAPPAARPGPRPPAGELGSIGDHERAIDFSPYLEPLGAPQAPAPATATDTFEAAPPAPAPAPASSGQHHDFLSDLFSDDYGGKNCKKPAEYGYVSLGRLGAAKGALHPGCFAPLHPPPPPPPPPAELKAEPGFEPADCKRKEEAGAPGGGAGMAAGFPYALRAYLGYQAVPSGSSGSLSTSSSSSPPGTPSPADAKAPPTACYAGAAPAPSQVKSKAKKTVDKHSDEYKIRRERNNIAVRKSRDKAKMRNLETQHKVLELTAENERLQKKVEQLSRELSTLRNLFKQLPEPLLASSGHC
In short: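 Following a 24 h incubation with test chemical, transfected HepG2 cells yielded RNA whose reporter transcripts were quantified by RT-PCR and fluorescent capillary electrophoresis, with DMSO serving as baseline for bidirectional fitting.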

[7] = ATG_CMV_CIS: Attagene CIS-FACTORIAL HepG2 Assay for human CMV (Internal Marker) (AID 2282928); conditions: HepG2 CMV promoter reporter, transcription factor profiling; actives raise or lower the signal;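 further: endpoint acts as a background internal control marker rather than a target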
In short: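 24 h chemical treatment, HepG2 with transient multi-reporter transfection; RNA → oligo(dT) RT → PCR → 6-FAM extension → HpaI digest → CE fluorescence. Bidirectional fit, DMSO negative control.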

[8] = ATG_DR4_LXR_CIS: Attagene CIS-FACTORIAL HepG2 Assay for human Liver X Receptor (LXR), DR4 submotif (AID 2282929); conditions: HepG2 Attagene DR4 cis-reporter, mRNA transcription; actives raise or lower the signal
In short: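 Transiently transfected HepG2 liver cells; cis-regulated reporters; 24 h dosing. RT-PCR plus CE read-out of reporter mRNA. DMSO baseline, bidirectional curve fitting.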

[9] = ATG_AP_1_CIS: Attagene CIS-FACTORIAL HepG2 Assay for human Activator Protein 1 (AP-1) (AID 2282931); conditions: HepG2 Attagene cis-factorial AP-1 reporter mRNA; actives raise or lower the signal
In short: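 We transfected HepG2 cells transiently with a set of cis-regulated reporter transcription units, dosed them for 24 h, and quantified reporter mRNA via RT-PCR and capillary electrophoresis, scoring gain or loss of signal relative to DMSO.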

[10] = ATG_AP_2_CIS: Attagene CIS-FACTORIAL HepG2 Assay for human Activator Protein 2 (AP-2) (AID 2282932); conditions: HepG2 AP-2 cis-reporter, Attagene transcription factor profiling; actives raise or lower the signal
In short: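 Cells (HepG2) transfected with promoter-driven reporter constructs, treated 24 h. Total RNA reverse-transcribed, reporter cDNA PCR-amplified, FAM-labelled by primer extension, digested, resolved by capillary electrophoresis. Activity fitted both directions versus DMSO.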

[11] = ATG_BRE_CIS: Attagene CIS-FACTORIAL HepG2 Assay for human Bone Morphogenetic Protein (BMP) Response Element (BRE) (AID 2282933); conditions: HepG2 BMP response element reporter, Attagene transcription factor profiling; actives raise or lower the signal
In short: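 Multiplexed cis-reporter assay, HepG2, 24 h exposure. mRNA from reporter units quantified via RT-PCR/CE; DMSO baseline; bidirectional curve fit.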

[12] = target: Transcription factor E2F1 (Homo sapiens) (UniProt Q01094); experiment: ATG_E2F_CIS: Attagene CIS-FACTORIAL HepG2 Assay for human E2F Transcription Factor 1 (AID 2282935); conditions: HepG2 Attagene cis-reporter, E2F reporter RNA transcripts; actives raise or lower the signal
Sequence of Transcription factor E2F1 (Homo sapiens) (Q01094 whole entry, looked up): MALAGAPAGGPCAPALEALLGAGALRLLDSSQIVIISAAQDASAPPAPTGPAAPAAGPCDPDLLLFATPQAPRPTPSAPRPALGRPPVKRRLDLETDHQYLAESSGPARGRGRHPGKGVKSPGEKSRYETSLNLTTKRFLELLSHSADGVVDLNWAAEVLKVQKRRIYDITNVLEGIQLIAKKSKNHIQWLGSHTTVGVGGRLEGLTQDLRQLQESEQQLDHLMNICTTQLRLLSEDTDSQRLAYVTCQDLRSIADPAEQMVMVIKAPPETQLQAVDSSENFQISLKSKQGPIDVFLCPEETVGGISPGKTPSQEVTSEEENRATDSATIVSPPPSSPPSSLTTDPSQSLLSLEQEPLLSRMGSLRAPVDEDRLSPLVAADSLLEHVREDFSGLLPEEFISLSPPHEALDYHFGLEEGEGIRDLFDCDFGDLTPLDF
In short: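 First, HepG2 cells were transfected with reporter transcription units. Next, they were dosed for 24 h. Then RNA was isolated, converted to cDNA, PCR-amplified, FAM-labeled, HpaI-digested and analyzed by capillary electrophoresis.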

[13] = ATG_E_Box_CIS: Attagene CIS-FACTORIAL HepG2 Assay for human Enhancer Box (E-box) (AID 2282936); conditions: HepG2 E-box cis-reporter transcription, actives raise or lower the signal
In short: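 Endogenous transcription factor activity was sensed in human HepG2 liver cells through transfected cis-promoter reporter units. After 24 h of dosing, total RNA was reverse-transcribed and reporter cDNA resolved by capillary electrophoresis.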

[14] = ATG_M_61_CIS: Attagene CIS-FACTORIAL HepG2 Assay for M61 Transcription Factor (Internal Marker) (AID 2282937); conditions: HepG2 Attagene CIS-FACTORIAL M61 internal marker reporter; actives raise or lower the signal
In short: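 Multiplexed reporter mRNA assay, HepG2 human hepatoma cells, 24 h treatment. Signal: FAM-labelled, HpaI-digested RT-PCR fragments by CE. Fit: bidirectional, baseline DMSO.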

[15] = ATG_EGR_CIS: Attagene CIS-FACTORIAL HepG2 Assay for human Early Growth Response 1 (EGR1) (AID 2282938); conditions: HepG2 Attagene CIS-FACTORIAL EGR reporter mRNA; actives raise or lower the signal
In short: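 Multiplexed cis-reporter system in human hepatoma HepG2 cells, transiently transfected. Cells are dosed for 24 h; reporter transcripts are amplified, fluorescently tagged and sized by capillary electrophoresis, with DMSO as negative control.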

[16] = ATG_M_19_CIS: Attagene CIS-FACTORIAL HepG2 Assay for M19 Transcription Factor (Internal Marker) (AID 2282939); conditions: HepG2 Attagene CIS-FACTORIAL M19 internal marker reporter; actives raise or lower the signal
In short: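 Signals come from fluorescence of labelled reporter-specific PCR fragments resolved by capillary electrophoresis, following 24 h treatment of HepG2 cells transfected with cis-promoter reporter units; activity was fitted in both directions relative to DMSO.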

[17] = target: Aryl hydrocarbon receptor (Homo sapiens) (UniProt P35869); experiment: ATG_Ahr_CIS: Attagene CIS-FACTORIAL HepG2 Assay for human Aryl Hydrocarbon Receptor (Ahr) (AID 2282930); conditions: HepG2 AhR cis-factorial reporter transcription; actives raise or lower the signal
Sequence of Aryl hydrocarbon receptor (Homo sapiens) (P35869 whole entry, looked up): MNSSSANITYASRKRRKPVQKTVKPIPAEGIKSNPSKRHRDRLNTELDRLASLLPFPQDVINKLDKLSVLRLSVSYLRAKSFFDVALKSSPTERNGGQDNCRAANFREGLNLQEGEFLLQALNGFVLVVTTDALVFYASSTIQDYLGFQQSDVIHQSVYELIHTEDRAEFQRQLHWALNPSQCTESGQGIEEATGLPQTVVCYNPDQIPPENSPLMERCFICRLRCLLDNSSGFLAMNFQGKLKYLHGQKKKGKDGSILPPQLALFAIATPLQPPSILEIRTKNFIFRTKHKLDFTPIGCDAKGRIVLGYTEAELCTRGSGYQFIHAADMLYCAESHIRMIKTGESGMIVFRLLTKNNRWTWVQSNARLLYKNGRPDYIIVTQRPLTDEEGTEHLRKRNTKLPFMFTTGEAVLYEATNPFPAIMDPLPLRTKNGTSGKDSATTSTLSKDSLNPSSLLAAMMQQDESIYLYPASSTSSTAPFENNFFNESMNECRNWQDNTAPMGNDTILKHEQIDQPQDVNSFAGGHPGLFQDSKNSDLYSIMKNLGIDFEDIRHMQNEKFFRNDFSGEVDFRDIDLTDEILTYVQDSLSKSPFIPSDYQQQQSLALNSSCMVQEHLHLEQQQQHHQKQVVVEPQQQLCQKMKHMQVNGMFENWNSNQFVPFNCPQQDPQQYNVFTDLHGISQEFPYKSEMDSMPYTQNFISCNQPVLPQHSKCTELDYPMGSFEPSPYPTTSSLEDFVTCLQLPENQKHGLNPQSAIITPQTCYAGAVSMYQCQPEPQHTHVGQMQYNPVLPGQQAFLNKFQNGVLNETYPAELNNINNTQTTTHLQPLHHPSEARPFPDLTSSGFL
In short: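 Values derive from bidirectional fitting against DMSO negative control. Underlying signal: cis-element reporter mRNA in transiently transfected HepG2, harvested 24 h post-dose and measured by RT-PCR plus capillary electrophoresis.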

[18] = target: Retinoic acid receptor alpha (Homo sapiens) (UniProt P10276); experiment: ATG_DR5_RAR_CIS: Attagene CIS-FACTORIAL HepG2 Assay for human Retinoic Acid Receptor Alpha (RARE), DR5 submotif (AID 2282934); conditions: HepG2 Attagene cis-factorial RARE DR5 reporter, mRNA; actives raise or lower the signal;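 on AC50: reporter responds to endogenous RAR alpha beta and gamma in HepG2 not RARA alone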
Sequence of Retinoic acid receptor alpha (Homo sapiens) (P10276 whole entry, looked up): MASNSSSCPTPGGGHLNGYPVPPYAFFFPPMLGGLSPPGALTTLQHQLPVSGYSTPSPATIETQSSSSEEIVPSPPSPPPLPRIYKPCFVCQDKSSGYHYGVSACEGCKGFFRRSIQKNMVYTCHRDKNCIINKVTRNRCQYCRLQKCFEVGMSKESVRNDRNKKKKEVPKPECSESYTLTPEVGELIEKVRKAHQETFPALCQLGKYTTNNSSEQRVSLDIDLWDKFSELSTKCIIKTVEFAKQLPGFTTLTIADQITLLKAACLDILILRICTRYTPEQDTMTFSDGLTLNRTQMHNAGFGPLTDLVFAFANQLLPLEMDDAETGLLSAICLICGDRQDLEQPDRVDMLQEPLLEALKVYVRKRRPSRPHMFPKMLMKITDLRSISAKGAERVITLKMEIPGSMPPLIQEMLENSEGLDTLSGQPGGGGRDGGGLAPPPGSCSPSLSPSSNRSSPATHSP
In short: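 Endpoint fitted in both directions relative to DMSO as negative control. It reflects DR5 cis-element reporter mRNA induction in transiently transfected HepG2 cells, measured 24 h after dosing through RT-PCR and fluorescent capillary electrophoresis.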

Measured: AC50

CC(C)(C)c1ccccc1O
active: [5] 174 µM | [6] 163 µM | [8] 100 µM | [9] 75.5 µM | [15] 156 µM
inactive: [1] | [2] | [3] | [4] | [7] | [10] | [11] | [12] | [13] | [14] | [16]

CN(C)[C@@H]1C(=O)C(C(N)=O)=C(O)[C@@]2(O)C(=O)C3=C(O)c4c(O)ccc(Cl)c4[C@@](C)(O)[C@H]3C[C@@H]12
inactive: [5] | [6] | [8] | [17] | [10] | [18] | [12] | [13] | [14] | [15] | [16]
active: [7] 25.9 µM | [9] 26.3 µM | [11] 30.3 µM

Cc1cc(Cl)ccc1N
inactive: [5] | [6] | [7] | [8] | [9] | [10] | [11] | [18] | [12] | [13] | [14] | [15] | [16]
active: [17] 41.4 µM and 33 µM

O=S(=O)(C(Cl)(Cl)Cl)C(Cl)(Cl)Cl
inactive: [6] | [7] | [8] | [17] | [10] | [18] | [14] | [16]
active: [5] 15.2 µM | [9] 2.78 µM | [11] 18.7 µM | [12] 6.13 µM | [13] 14.7 µM | [15] 17.3 µM

CC(C)C(C)(N)C#N (centres undefined)
inactive: [5] | [6] | [7] | [8] | [17] | [9] | [10] | [11] | [12] | [13] | [14] | [15] | [16]
active: [18] 46.9 µM

Clc1cccc(Cl)c1Cl
inactive: [1] | [2] | [3] | [4] | [5] | [6] | [7] | [8] | [17] | [9] | [10] | [11] | [18] | [12] | [13] | [14] | [15] | [16]

Cc1cc(C)cc(C)c1
inactive: [1] | [2] | [3] | [4] | [5] | [6] | [7] | [9] | [10] | [11] | [18] | [12] | [13] | [14] | [15] | [16]

COP(=S)(OC)Oc1cc(Cl)c(I)cc1Cl
inactive: [17] | [9] | [11] | [18] | [12] | [14] | [16]
active: [5] 29.6 µM | [6] 27.9 µM | [7] 50.2 µM | [8] 46.6 µM | [10] 22.5 µM | [13] 34.7 µM | [15] 41.3 µM

C#CCOC(=O)/C=C(C)/C=C/CC(C)CCCC(C)C (centres undefined)
inactive: [6] | [17] | [10] | [11] | [18] | [12] | [13] | [14] | [15] | [16]
active: [5] 39.7 µM | [7] 36.9 µM | [8] 96.1 µM | [9] 55.3 µM

Oc1cc(Cl)c(Cl)cc1Cl
inactive: [3] | [4] | [8] | [17] | [10] | [12] | [13] | [14] | [16]
active: [1] 29.5 µM | [2] 51.8 µM | [5] 39.7 µM | [6] 46.5 µM | [7] 27.2 µM | [11] 26.8 µM | [15] 66.6 µM

OCCN(CCO)CCO
inactive: [1] | [2] | [3] | [4] | [5] | [6] | [7] | [8] | [9] | [10] | [11] | [18] | [12] | [13] | [14] | [15] | [16]

CCCCOC(=O)COC(=O)c1ccccc1C(=O)OCCCC
inactive: [5] | [6] | [7] | [8] | [17] | [9] | [10] | [11] | [18] | [12] | [13] | [14] | [15] | [16]

CC(C)O.CC(C)O.OCCN(CCO)CCO.OCCN(CCO)CCO.[Ti]
inactive: [1] | [2] | [3] | [4] | [5] | [6] | [7] | [8] | [9] | [10] | [18] | [12] | [13] | [14] | [15] | [16]
active: [11] 6.97 µM

O=[N+]([O-])c1c2ccccc2cc2ccccc12
inactive: [5] | [6] | [7] | [8] | [17] | [9] | [10] | [11] | [18] | [12] | [13] | [14] | [15] | [16]

O=C(CBr)c1ccc(O)cc1
inactive: [5] | [6] | [7] | [8] | [17] | [9] | [10] | [11] | [18] | [12] | [13] | [14] | [15] | [16]

Cc1ccc(CCl)cc1
inactive: [5] | [6] | [7] | [8] | [17] | [9] | [10] | [11] | [18] | [12] | [13] | [14] | [15] | [16]

CC[N+](CC)(CC)CC
inactive: [5] | [6] | [7] | [8] | [17] | [9] | [10] | [11] | [18] | [12] | [13] | [14] | [15] | [16]
